The source made the active and inactive calls.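 Rule for the calls: active = response below a set limit, under 55% cells CD8-positive and vesicle-bound, and CD8 cells' 90th-percentile brightness under 279; inactive = the rest.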
Experiment: modulators of CIT2-GFP expression in yeast, confirmation, S. cerevisiae, GFP fusion, cherry picks, mother/daughter gates (AID 2274)
Details: S. cerevisiae CIT2-GFP strain, flow cytometry, 3 h; measured here: daughter cell gate; at 10 µM; stronger effect = higher value

SMILES	GFP response, % of DMSO
CCCCNC(=O)c1cc2c(=O)n3cccc(C)c3nc2n(Cc2ccncc2)c1=N	96.4%
O=C(O)CSC1CC(=O)N(c2ccc(Cl)cc2)C1=O (stereo not given)	90.5%
CCN(CC)CCCN(C(=O)c1cccs1)c1nc(-c2ccc(OC)cc2)cs1	101%
CC(C)(C)C(=O)NC(=S)NNC(=O)c1sc2ccccc2c1Cl	90.5%
Cc1cccc(N=c2oc3cc(O)ccc3cc2C(N)=O)c1	90.5%
O=C(NOC(=O)c1ccccc1)c1ccccc1	103%

Same assay, conditions: S. cerevisiae CIT2-GFP strain, flow cytometry, 3 h; measured here: mother cell gate; at 10 µM; stronger effect = higher value

SMILES	GFP response, % of DMSO
CCCCNC(=O)c1cc2c(=O)n3cccc(C)c3nc2n(Cc2ccncc2)c1=N	95.6%
CCN(CC)CCCN(C(=O)c1cccs1)c1nc(-c2ccc(OC)cc2)cs1	101%
CC(C)(C)C(=O)NC(=S)NNC(=O)c1sc2ccccc2c1Cl	91.5%
O=C(NOC(=O)c1ccccc1)c1ccccc1	96.6%

Experiment: inhibitors of CD8+ T cell-vesicle binding, pilot screen, LFA-1/ICAM-1 modulator project, MLPCN validation set, flow cytometry (AID 2523);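 for vesicle binding response: mean PE anti-B7-1 fluorescence of CD8+ cells relative to row control; 100% = QL9-loaded vesicles with DMSO vehicle in the same plate row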
Details: 2C mouse CD8+ T cells, at 7 µM, stronger effect = lower value; double positive events: measured here: CD8+/vesicle+ event percentage

SMILES	double positive events	vesicle binding response
COc1cc(/C=C(\C#N)C(=O)N2CCc3ccccc32)ccc1O	64.1%	273% (inactive)
O=C(Nc1ccccc1)c1ccccc1CCc1ccccc1	61.3%	167% (inactive)
COc1ccc(CCN2CCC(Nc3nc4ccccc4n3Cc3ccc(F)cc3)CC2)cc1	44.8%	112% (inactive)
CCOc1ccc(CC2c3cc(OCC)c(OCC)cc3CCN2C(=O)CN2CCN(C)CC2)cc1OCC (stereo not given)	61.7%	160% (inactive)
COc1ccc2c(CCNC(=O)c3ccc([N+](=O)[O-])cc3)c[nH]c2c1	56.1%	210% (inactive)
O=c1[nH]c(Cc2ccccc2)nc2c1oc1ccccc12	58.4%	200% (inactive)
O=C(c1ccccc1)N1CCN(C(=O)c2ccccc2)CC1	57.3%	175% (inactive)
COc1ccccc1C1(CC(=O)N2CCCCC2)CCOC(C(C)C)C1 (stereo not given)	60.3%	205% (inactive)
COc1cc([C@@H]2c3cc4c(cc3[C@H](O)[C@H]3COC(=O)[C@H]23)OCO4)cc(OC)c1OC	63.2%	180% (inactive)
N=C1C(c2ccccc2)=C(O)CN1CCCO	58.1%	157% (inactive)
CCS(=O)(=O)Nc1cc(OC)c(OC)cc1Cc1nccc2cc(OC)c(OC)cc12	57.8%	90.7% (inactive)
O=C(OCCN1CCCC1)C1(c2ccccc2)CCCC1	65.8%	226% (inactive)
CC(=O)N1CC2(C)CN(C(C)=O)CC(C)(C1)C2	60.3%	169% (inactive)
COc1ccc(CCCC(=O)O)c(C)c1	63.8%	282% (inactive)
Cc1ccc2c(CN3CCN(Cc4ccc5c(c4)OCO5)CC3)cc(=O)oc2c1C	58.4%	88.4% (inactive)
COc1ccc(C(=O)Nc2ccc(OC)c([N+](=O)[O-])c2)cc1Br	59%	113% (inactive)
O=C(Oc1cccccc1=O)c1ccccc1	63.4%	281% (inactive)
C=CCc1ccc(OCC(O)COc2ccc(CC=C)cc2OC)c(OC)c1	58.6%	140% (inactive)
COc1cc(NC(=O)N[C@@H](Cc2ccccc2)C(=O)O)cc(OC)c1	62.8%	221% (inactive)
CC1/C(=C\c2ccc(Cl)cc2)C(=O)C2CC1C2(C)C (stereo not given)	60.1%	168% (inactive)
CCC(=O)c1ccc(O)cc1	72%	882% (inactive)
COc1ccc(C(=O)[C@H]2[C@H]3C(=O)N(c4ccccc4)C(=O)[C@H]3C3C=CC=NN32)cc1 (stereo not given in full)	62.9%	227% (inactive)
C[C@H](NC(=O)Nc1ccccc1F)C(=O)O	66%	272% (inactive)
CCCN1C[C@H](CSC)C[C@@H]2c3cccc4[nH]cc(c34)C[C@H]21	58.9%	167% (inactive)
C[C@H](NC(=O)OC(C)(C)C)C(=O)NCC1CCC(C(=O)O)CC1 (stereo not given in full)	58%	166% (inactive)

Source: PubChem BioAssay
